# Among all 320,000 compounds or so, about 22,000 (6.9%) were called active. Roughly 27% stayed inconclusive and do not appear here. The list comes from a sample in which actives are over-represented; it also holds similar structures and randomly drawn compounds. Unmarked numbers belong to inactive results. Calls follow the shape of the dose curve; as a rule, active = well fitted inhibition curve with a large enough effect; inconclusive = small, poorly fitted or top-dose-only effect, or another doubt; inactive = no such curve, though single readings can be large or run the other way.
# Test: Primary qHTS for delayed death inhibitors of the malarial parasite plastid, 96 hour incubation
# Conditions: P. falciparum luciferase reporter growth; series mostly up to 28.7 µM; activity change, negative = inhibition: at the top concentration
# Summary of the method: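 Parasite growth measured via integrated firefly luciferase reporter in P. falciparum. Infected erythrocytes at 2% hematocrit, 0.05% parasitemia final were treated 96 hours at 37 C under 5% CO2, and luminescence was read.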
# % is scaled to controls: 0 for no effect and ±100 for the full control effect; potency is read from the fitted curve at half-maximal effect.
SMILES,"activity change, negative = inhibition",Potency
Cc1ccc(C)c(Cn2cnc3c(oc4ccccc43)c2=O)c1,,2.08 µM (active)
Cc1c(C(C)(C)O)[nH]c2ccc(C#N)cc12,108%,
O=C(O)C1CCCN1C1=NS(=O)(=O)c2ccccc21 (stereo not drawn),31.3%,
O=C(CCc1nnc2ccc(NCc3ccco3)nn12)Nc1cc(F)ccc1F,-2.28%,
CN(Cc1ccccc1)CC(O)COc1ccc(CNCc2cc3ccccc3s2)cc1 (stereo not drawn),,4.15 µM (active)
COCCN(Cc1ccccc1)C(=O)Cc1ccc(S(=O)(=O)N2CCOCC2)s1,,9.28 µM (active)
CCn1c(=N)n(CC(=O)c2cccc(OC)c2)c2ccccc21,48.5%,
COc1ccccc1N1CCN(C(=O)CCS(=O)(=O)c2ccc3c(c2)NC(=O)C(C)S3)CC1 (stereo not drawn),102%,
COc1ccc(Nc2ncnc3sc(C)cc23)cc1,34.4%,
N#Cc1ccsc1NC(=O)CN1CCCCC1,-15.1%,
COc1ccccc1OCc1nnc(SCC(N)=O)n1-c1ccccc1,-2.43%,
COC(=O)CCC(=O)N1CCCC(CO)(Cc2ccccc2)C1 (stereo not drawn),,0.37 µM (active)
COc1cc(C(=O)N[C@@H](C)C(=O)NCc2ccco2)cc(OC)c1OC,16%,
FCOC(C(F)(F)F)C(F)(F)F,117%,
CCN1C(=O)/C(=c2\s/c(=C3\Sc4ccccc4N3C)c(=O)n2C)N(C)C1=S,6.98%,
CC(C)C[C@H](NC(=O)Nc1cccc(C(F)(F)F)c1)C(=O)O,-1.23%,
Cc1ccc(NS(=O)(=O)c2c(C)[nH]c(C)c2C(=O)N2CCCCC2)c(C)c1,-29.1%,
CCc1ccccc1NC(=O)CSc1nnc(CCNC(=O)OC(C)(C)C)o1,14.6%,
O=C(CCCCO)c1ccc(O)c(Cl)c1,104%,
CC(C)CN(C(=O)Cn1c(=O)cnc2ccccc21)C1CCS(=O)(=O)C1 (stereo not drawn),0.302%,
Cc1cc(-n2cnc(-c3cn(C)nc3C)n2)no1,48.3%,
Cc1ccc(CNC(=O)c2ccc(CS(=O)Cc3cccc(Cl)c3)o2)cc1 (stereo not drawn),1.49%,

SMILES,"activity change, negative = inhibition",Potency
O=C(c1cc(COc2c(F)cccc2F)on1)N1CCSCC1,289%,
O=C(CSc1nnc(-c2ccccn2)n1-c1ccccc1)Nc1ccc2c(c1)OCO2,11.5%,
CCOC(=O)N1CCN(C(=O)CN(c2ccc(C)c(C)c2)S(=O)(=O)c2ccccc2)CC1,21.9%,
O=C(O)CN1CCN(C(c2ccccc2)c2ccccc2)CC1,-16%,
Cc1cc(C)cc(C(=O)NC(CC(N)=O)c2ccc(N3CCC(N4CCCCC4)CC3)c([N+](=O)[O-])c2)c1 (stereo not drawn),73.1%,
O=C(NCC(=O)N1CCN(c2ccccc2O)CC1)c1ccc2ccccc2c1,,6.57 µM (active)
COc1cc(OC)cc(-c2nc3nc(C)c(CCC(=O)NCc4ccco4)c(C)n3n2)c1,24.9%,
CN(c1cccc(NC(=O)Nc2ccc(Cl)cc2)c1)S(C)(=O)=O,0%,
O=C(COC(=O)CNC(=O)C1CCCCC1)NCc1ccccc1,24.4%,
OC(COc1ccc(Br)cc1)CN1CCCC1 (stereo not drawn),8.39%,
O=C(CCCCCn1c(=S)[nH]c2ccsc2c1=O)NC1CCCCC1,,13.1 µM (active)
CC1CCCN(C(=O)CN2C(=O)c3ccccc3S2(=O)=O)C1 (stereo not drawn),309%,
CCOC(=O)Cc1csc(NC(=O)CSc2ccc(Br)cc2)n1,,2.62 µM (active)
O=C(Nc1ccc(S(=O)(=O)Nc2ncccn2)cc1)C12CC3CC(CC(C3)C1)C2,45.4%,
CCOC(=O)c1cn(Cc2cccc(C)c2)nn1,-7.81%,
COc1ccc2c(c1)C(NS(=O)(=O)OCC(Cl)(Cl)Cl)CCC2 (stereo not drawn),12.5%,
NS(=O)(=O)c1cc(C(=O)OCC(=O)NNC(=O)c2ccccc2)ccc1Cl,68.3%,
COCCNC(=S)N(CCc1c(C)[nH]c2ccc(C)cc12)Cc1cccnc1,,1.65 µM (active)
CCOC(=O)c1ccc(NC(=O)c2nc[nH]c2C(=O)NCc2ccccc2)cc1,-3.51%,
Cc1ccc(Nc2nc(N3CCOCC3)nc(N3CCOCC3)n2)cc1Cl,-16.3%,
CCN(CC(=O)NCc1cccs1)C(=O)c1ccc(OC)c(S(=O)(=O)N2CCOCC2)c1,4.92%,
Cc1oc(-c2ccccc2Cl)[n+]([O-])c1C,6.5%,

SMILES,"activity change, negative = inhibition",Potency
Cc1cc(C)cc(NC(=O)c2cccc(NC(=O)C3C4CC5OC(=O)C3C5C4)c2)c1 (stereo not drawn),,0.0738 µM (active)
CCOC(=O)N1CCN(Cc2nc3c(c(=O)n(C)c(=O)n3C)n2Cc2ccccc2)CC1,,13.1 µM (active)
O=C(CSC(=S)N1CCOCC1)c1cc(Br)cc(Br)c1O,26.6%,
COc1ccc(/C=C2\SC(=S)N(CCC(=O)Nc3ccccn3)C2=O)cc1OC,79.2%,
CCOC(=O)c1sc2nc(C)nc(SCC(N)=O)c2c1C,-7.55%,
COc1ccc(C2=NS(=O)(=O)N(C)C(C(=O)NC(C)c3ccccc3)=C2)cc1 (stereo not drawn),24.1%,
O=C1c2cccc3cccc(c23)C(=O)N1CCCCCc1n[nH]c(=S)o1,21.4%,
CCc1nc(N2CCN(C(C)=O)CC2)c2c3c(sc2n1)CCCC3,0%,
C/C(=N\NC(N)=S)c1ccncc1,17.4%,
C#CCOCCOCCOCCNc1nc(N2CCN(C(=O)Cn3cc(CCCCN)nn3)CC2)nc(N2CCN(C(=O)[C@H](CCCCN)n3cc(CCC(=O)O)nn3)CC2)n1,-25.7%,
Cc1nc2ccc(C(=O)N3CCN(c4ccccc4)CC3)cc2s1,-6.37%,
Fc1ccc2c(c1)C(c1cccnc1)=NNC(c1cccs1)=N2,,7.38 µM (active)
Cn1nc(C(F)(F)F)cc1-c1ccc(/C=C(\C#N)C(=O)c2cccc(C(F)(F)F)c2)s1,54.3%,
CC(C)CC(=O)Nc1cc(C(F)(F)F)ccc1N1CCOCC1,-85.5%,
Nc1nc(-c2ccccc2)cc(-c2ccccc2)n1,6%,
O=S(=O)(NCCc1ccc(Cl)cc1)c1cccs1,30.8%,
COc1ccc(N2CCN(C(=O)c3ccc(N4CCCCS4(=O)=O)cc3)CC2)cc1,108%,
COc1ccc(S(=O)(=O)NC(C)C(=O)N2CCCCCC2)cc1 (stereo not drawn),-3.52%,
CCCCNC(=O)c1onc(CSc2cccc(OC)c2)c1C(=O)O,22.1%,
Cc1ccc(S(=O)(=O)N(CC(=O)N2CCc3ccccc3C2)c2cccc(Cl)c2)cc1,,8.28 µM (active)
Cc1cnc(CN(C)C(=O)C2CCC(=O)N(CCc3cccc(F)c3)C2)[nH]1 (stereo not drawn),-11.6%,
COc1ccc(CC(NC(C)=O)C(=O)NC2CCN(C(=O)c3ccc(Cl)cc3)CC2)cc1 (stereo not drawn),3.33%,

SMILES,"activity change, negative = inhibition",Potency
Nc1nc(SCC(=O)NCCN2CCOCC2)nc2sc3c(c12)CCC3,,13.1 µM (active)
COc1ccc(Cc2nnc(SCC(=O)Nc3ccc(C)c(Cl)c3)[nH]c2=O)cc1,1.8%,
O=S(=O)(c1ccc(Cl)cc1)c1nc(-c2ccccc2F)oc1NCCN1CCOCC1,-26.1%,
COC(=O)c1c(NC(=O)COc2ccc(Cl)cc2Cl)sc2c1CC(C)(C)NC2(C)C,,6.57 µM (active)
Cc1cc(C)nc(SCC(=O)c2ccc(Cl)cc2)n1,-20.9%,
O=C1C(=O)N(CCCN2CCOCC2)C(c2ccc([N+](=O)[O-])cc2)/C1=C(\O)c1ccc2c(c1)OCCO2 (stereo not drawn),-23.5%,
Cc1ccc(S(=O)(=O)N(Cc2ccccc2)c2ccccn2)cc1[N+](=O)[O-],-14.9%,
CCCn1c(=O)c(C(=O)Nc2cc(C)ccn2)c(O)c2ccccc21,-14.4%,
CCOc1ccccc1NC(=O)C1CCCN(S(=O)(=O)c2ccccc2)C1 (stereo not drawn),1.92%,
Cc1ccc(-n2ncc3c2CC(C)(C)CC3NC(=O)Cc2c(C)noc2C)cc1 (stereo not drawn),0%,
C=CCn1c(SCC(=O)NC(=O)Cc2ccccc2)nc2ccccc2c1=O,3.17%,
CCCn1nnc(NC(=O)COc2ccc(CC)cc2)n1,5.36%,
O=C(C1=C[C@H](c2coc3ccccc3c2=O)C[C@H](OCc2ccc(CO)cc2)O1)N1CCOCC1,-21.6%,
CC(C)(C)c1ccc(/C=C/C(=O)NCCCn2ccnc2)cc1,-22.8%,
CCOC(=O)C1=C(CN2CCc3ccccc32)NC(=O)NC1c1cccc([N+](=O)[O-])c1 (stereo not drawn),,8.28 µM (active)
O=S(=O)(/C=C/c1ccccc1)N1CCNCC1,-0.204%,
COc1cccc(CN(C)CC2CCCN(CCc3ccc(Cl)cc3)C2)c1OC (stereo not drawn),,2.94 µM (active)
CN(c1ccccc1)S(=O)(=O)c1ccc(Cl)c(C(=O)NCCc2c[nH]c3ccccc23)c1,,9.28 µM (active)
CC(=O)c1cccc(NC(=S)N2CCN(S(C)(=O)=O)CC2)c1,47.9%,
CCC1(CC)Cc2ccccc2-c2nc(CCl)[nH]c(=O)c21,75.3%,
O=S(=O)(Nc1ccccc1)c1ccc(NS(=O)(=O)c2cccs2)cc1,409%,
S=C(NCCc1ccccc1)NCC1CCCO1 (stereo not drawn),8.12%,

SMILES,"activity change, negative = inhibition",Potency
O=C1NCCn2nc3ccccc3c21,0%,
COc1cc(C2C(C#N)=C(C)NC3=C2C(=O)CC(C)(C)C3)ccc1O (stereo not drawn),-20.7%,
CC1CC(C)CN(C(=O)COC(=O)c2ccc3ncsc3c2)C1 (stereo not drawn),-11.5%,
NC(=O)C1CCN(C(=O)c2ccc(F)c(S(=O)(=O)N3CCOCC3)c2)CC1,6.45%,
COC(=O)CSc1ncnc2c1cnn2-c1ccc(C)cc1C,87.9%,
CCOC(=O)C1=C(O)/C(=C/c2cc(C)n(-c3ccccc3)c2C)N=C1C,,0.657 µM (active)
COC(=O)c1ccc(C23CC4(C2)[C@H](CN(Cc2cccnc2)[C@@H]4c2ccccc2)C3c2ccc(Cl)nc2)cc1 (stereo partly drawn),,2.33 µM (active)
COc1ccc(N2C(=O)C(Cc3ccccc3)NC2=S)cc1 (stereo not drawn),44.9%,
CCOCCCN(C(=O)Cn1nnc(-c2ccc(OC)c(OC)c2)n1)C(CC)C(=O)NC1CCCC1 (stereo not drawn),5.08%,
CN(C)C(CNC(=O)c1cccc(S(=O)(=O)Nc2ccc(Br)cc2)c1)c1ccco1 (stereo not drawn),2.97%,
O=C(CSc1nnc(-c2ccccc2O)o1)NC1CCCCC1,64.5%,
CN(C)CCn1c2c(c(SCC(=O)NCc3ccccc3)nc1=O)CCC2,7.34%,
CCC(C)N1CC(=O)N2Cc3[nH]c4ccccc4c3C[C@H]2C1=O (stereo partly drawn),3.67%,
COc1ccc(N(CC(=O)NCC2CCCO2)C(=O)CCC(=O)Nc2nccs2)c(OC)c1 (stereo not drawn),-6.68%,
Cc1c(Cl)c([N+](=O)[O-])nn1Cc1ccc(C(=O)N/N=C\c2cc(Cl)ccc2O)o1,,3.7 µM (active)
CC(C)c1nnc(NC(=O)C2CC(=O)N(CCc3ccc(F)cc3)C2)s1 (stereo not drawn),19.1%,
CC(=O)[C@@]12O[C@@H]1C[C@H]1[C@@H]3CC[C@H]4C[C@@H](O)CC[C@]4(C)[C@H]3CC[C@@]12C,-1.74%,
C=CCNc1nc(N)c([N+](=O)[O-])c(NC2CCCCC2)n1,,10.4 µM (active)
COc1ccc(CNC(=O)COc2cccnc2[N+](=O)[O-])cc1,27.4%,
O=S(=O)(NCCCN1CCOCC1)c1ccc(F)c(Cl)c1,-15.7%,
